Screen size: about 350,000 compounds; about 840 (0.24%) were called active. Shown is part of a subset that was picked to be rich in actives. A number with no mark means an inactive call. Cut-off read from the data, not from the text of the source: active = inhibition above about 10%; inactive = the rest.
molecular target: Toxin B (Clostridioides difficile) (UniProt P18177); assay: TcdB glycohydrolase inhibitors, primary screen, biochemical, single point, plate reader (AID 652162); conditions: TcdB glycohydrolase enzymatic assay, at 9.99 µM, active compounds read high
Sequence (P18177 whole entry, looked up): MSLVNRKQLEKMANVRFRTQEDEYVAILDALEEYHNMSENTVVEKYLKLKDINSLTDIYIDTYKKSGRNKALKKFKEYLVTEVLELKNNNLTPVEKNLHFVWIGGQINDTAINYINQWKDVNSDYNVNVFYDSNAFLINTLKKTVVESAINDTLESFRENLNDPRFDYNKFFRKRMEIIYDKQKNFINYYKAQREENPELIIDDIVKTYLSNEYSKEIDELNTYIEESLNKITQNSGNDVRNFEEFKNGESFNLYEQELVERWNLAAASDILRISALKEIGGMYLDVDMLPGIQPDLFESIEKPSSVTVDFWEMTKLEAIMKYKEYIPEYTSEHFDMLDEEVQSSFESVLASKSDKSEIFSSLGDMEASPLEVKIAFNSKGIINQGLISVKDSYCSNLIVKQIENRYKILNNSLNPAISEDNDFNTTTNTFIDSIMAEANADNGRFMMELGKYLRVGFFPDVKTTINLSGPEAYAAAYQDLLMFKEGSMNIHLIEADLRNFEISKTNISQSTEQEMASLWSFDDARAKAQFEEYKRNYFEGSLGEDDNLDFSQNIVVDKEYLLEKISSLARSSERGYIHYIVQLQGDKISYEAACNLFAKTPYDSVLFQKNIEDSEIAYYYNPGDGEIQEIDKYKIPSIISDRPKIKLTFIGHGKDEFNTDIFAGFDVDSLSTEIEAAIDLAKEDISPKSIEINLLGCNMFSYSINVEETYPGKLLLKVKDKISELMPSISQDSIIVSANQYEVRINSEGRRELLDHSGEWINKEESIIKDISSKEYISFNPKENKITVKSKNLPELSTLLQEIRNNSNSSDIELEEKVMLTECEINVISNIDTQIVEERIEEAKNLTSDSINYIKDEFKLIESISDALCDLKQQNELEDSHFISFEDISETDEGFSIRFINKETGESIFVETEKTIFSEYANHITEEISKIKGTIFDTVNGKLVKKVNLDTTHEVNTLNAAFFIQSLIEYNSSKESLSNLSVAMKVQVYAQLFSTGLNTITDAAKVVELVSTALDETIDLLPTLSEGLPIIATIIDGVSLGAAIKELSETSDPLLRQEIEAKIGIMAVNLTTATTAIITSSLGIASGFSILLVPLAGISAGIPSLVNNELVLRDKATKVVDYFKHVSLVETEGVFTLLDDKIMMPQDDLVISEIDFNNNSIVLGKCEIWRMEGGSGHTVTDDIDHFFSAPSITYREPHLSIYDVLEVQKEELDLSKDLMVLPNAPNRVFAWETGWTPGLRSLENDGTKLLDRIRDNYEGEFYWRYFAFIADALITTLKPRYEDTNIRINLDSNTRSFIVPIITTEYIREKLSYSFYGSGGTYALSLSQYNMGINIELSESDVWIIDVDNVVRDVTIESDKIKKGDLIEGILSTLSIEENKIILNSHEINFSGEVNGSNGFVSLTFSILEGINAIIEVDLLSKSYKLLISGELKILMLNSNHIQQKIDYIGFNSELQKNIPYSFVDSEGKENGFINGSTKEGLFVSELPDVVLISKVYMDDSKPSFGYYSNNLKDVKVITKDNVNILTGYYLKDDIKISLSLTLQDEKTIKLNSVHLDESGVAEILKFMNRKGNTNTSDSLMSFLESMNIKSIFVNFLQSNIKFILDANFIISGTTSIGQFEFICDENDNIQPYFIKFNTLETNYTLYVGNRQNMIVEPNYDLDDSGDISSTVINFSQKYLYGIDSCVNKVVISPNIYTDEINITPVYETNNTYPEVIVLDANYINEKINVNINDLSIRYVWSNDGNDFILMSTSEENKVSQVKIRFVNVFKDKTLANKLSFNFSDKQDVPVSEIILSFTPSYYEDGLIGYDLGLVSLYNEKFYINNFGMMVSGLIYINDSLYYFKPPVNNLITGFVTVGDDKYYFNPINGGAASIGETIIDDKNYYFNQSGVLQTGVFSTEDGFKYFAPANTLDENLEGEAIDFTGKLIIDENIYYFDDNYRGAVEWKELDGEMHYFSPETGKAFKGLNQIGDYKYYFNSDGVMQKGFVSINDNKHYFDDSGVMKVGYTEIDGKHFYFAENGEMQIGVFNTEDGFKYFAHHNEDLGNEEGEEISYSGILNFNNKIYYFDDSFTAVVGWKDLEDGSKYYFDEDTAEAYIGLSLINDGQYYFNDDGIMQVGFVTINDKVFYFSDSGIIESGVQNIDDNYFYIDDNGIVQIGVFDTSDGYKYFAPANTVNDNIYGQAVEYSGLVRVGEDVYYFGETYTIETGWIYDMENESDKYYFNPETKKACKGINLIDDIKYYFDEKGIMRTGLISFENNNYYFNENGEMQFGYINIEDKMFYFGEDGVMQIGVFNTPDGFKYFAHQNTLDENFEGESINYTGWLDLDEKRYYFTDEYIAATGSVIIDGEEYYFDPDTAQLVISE

| SMILES | inhibition |
| --- | --- |
| C[C@@H]1CN([C@H](C)CO)C(=O)c2cccc(NS(=O)(=O)c3ccc(F)cc3)c2O[C@@H]1CN(C)C(=O)Nc1ccc(C(F)(F)F)cc1 | 0.036% |
| O=C(C[C@H]1C[C@@H]2c3cc(NC(=O)c4ccc5c(c4)OCO5)ccc3O[C@@H]2[C@@H](CO)O1)NCc1cccnc1 | -0.896% |
| CNC[C@H]1OCCCC[C@@H](C)Oc2ccc(NS(C)(=O)=O)cc2C(=O)N([C@@H](C)CO)C[C@H]1C | 0.355% |
| CCS(=O)(=O)N1CCC2(CC1)CN(S(=O)(=O)c1ccc(C)cc1)[C@H](CO)c1[nH]c3cc(OC)ccc3c12 | -1.12% |
| Cc1nnc(Sc2nc3c(c(=O)[nH]c(=O)n3C)n2Cc2ccccc2)s1 | -0.878% |
| COc1cccc2cc(C(N)=O)/c(=N\NC(=O)c3ccccc3)oc12 | -0.164% |
| COc1ccc(S(=O)(=O)N2CCCCC2)cc1C(=O)NC1CCS(=O)(=O)C1 (centres undefined) | 0.566% |
| CCC1(CC)C(=O)C2=C3C1[C@H](C(=O)OC)C=C(C(=O)OC)C[C@H]3[C@H]1C(=O)N(Cc3ccccc3)C(=O)[C@H]1[C@H]2C (some centres undefined) | 0.94% |
| C[C@@H]1CN([C@H](C)CO)C(=O)c2cc(NS(C)(=O)=O)ccc2O[C@@H]1CN(C)S(C)(=O)=O | 0.537% |
| C[C@@H]1CN([C@@H](C)CO)C(=O)c2cc(NC(=O)Nc3ccc(C(F)(F)F)cc3)ccc2O[C@@H](C)CCCCO[C@@H]1CN(C)C(=O)Nc1cccc2ccccc12 | -0.569% |
| CC1CCN(C(=O)/C(=C\c2ccccc2)NC(=O)c2ccccc2)CC1 | 0.574% |
| C[C@H]1CN([C@@H](C)CO)C(=O)Cc2cc(N(C)C)ccc2O[C@@H]1CN(C)S(=O)(=O)c1ccc(F)cc1 | -6.02% |
| COc1ccc(NC(=O)N(C)C[C@@H]2Oc3c(NC(=O)c4ccc(-c5nccs5)cc4)cccc3C(=O)N([C@H](C)CO)C[C@@H]2C)cc1 | 0.889% |
| Cn1c(=O)[nH]c(=O)c2c1[nH]c(=S)n2Cc1ccccc1 | 20.2% (active) |
| COc1cc(/C=C2\C(=N)N3N=C(CC(=O)N4CCOCC4)SC3=NC2=O)cc(OC)c1OC | 0.211% |
| C[C@H](CO)N1C[C@H](C)[C@H](CN(C)Cc2ccc3c(c2)OCO3)Oc2c(NC(=O)NC3CCCCC3)cccc2C1=O | -1.25% |
| O=C(c1ccc(N2CCOCC2)c([N+](=O)[O-])c1)N1CCN(S(=O)(=O)c2cccs2)CC1 | 3.29% |
| O=c1[nH]c(CN2CCOCC2)nc2scc(-c3ccccc3)c12 | 2.63% |
| CN(C)c1ccc(C(=S)N2CCN(C(=S)Nc3ccc(Cl)cc3)CC2)cc1 | 17.4% (active) |
| Cc1cccc(S(=O)(=O)N2CCCCN3[C@@H](CO)[C@H](c4ccc(-c5cccnc5)cc4)[C@@H]3C2)c1 | 0.453% |
| C[C@@H]1CCCCO[C@H](CN(C)C(=O)Nc2cccc3ccccc23)[C@H](C)CN([C@@H](C)CO)C(=O)c2cc(NC(=O)CCCN(C)C)ccc2O1 | -0.333% |
| Cc1noc(C)c1S(=O)(=O)Nc1ccc2c(c1)CC(=O)N([C@@H](C)CO)C[C@@H](C)[C@H](CN(C)S(=O)(=O)c1cccs1)O2 | 1.18% |
| O=C(NN=C1CCC(=NNC(=O)c2cccnc2)CC1)c1cccnc1 | 54% (active) |

| SMILES | inhibition |
| --- | --- |
| CCCC(=O)Nc1ccc2c(c1)C(=O)N(C)C[C@H](OC)[C@H](C)CN(CCc1ccccc1)[C@H](C)CO2 | 0.195% |
| COc1ccc(S(=O)(=O)Nc2ccc3c(c2)C(=O)N([C@@H](C)CO)C[C@@H](C)[C@H](CN(C)S(=O)(=O)c2cccs2)O3)cc1 | 0.284% |
| O=C(CN1CCSCC1)N/N=C/c1ccc(Cl)cc1 | 1.98% |
| C=CCC1=C/C(=C\c2c(N)n3nc(CC(=O)N4CCOCC4)sc3nc2=O)C=C(OC)C1=O | -3.86% |
| Cc1cc(C(=O)Nc2ccc3c(c2)C(=O)N(C)[C@H]2CC[C@H](CC(=O)NCC(F)(F)F)O[C@@H]2CO3)no1 | -0.366% |
| COc1ccc2c3c(n(C)c2c1)[C@H](CO)N(C(C)=O)CC31CN(C(=O)c2cnccn2)C1 | 0.415% |
| Cc1ccc(-c2ccc(=O)n(Cc3ccc(F)cc3Cl)n2)cc1 | 0.329% |
| CCC(=O)N(C)C[C@@H]1Oc2ncc(C#Cc3cccnc3)cc2C(=O)N([C@@H](C)CO)C[C@@H]1C | 0.973% |
| Cc1ccccc1-n1c(SCC(=O)Nc2cccc3ccccc23)nc(O)cc1=O | 1.39% |
| CC(C)CC#Cc1cnc2c(c1)C(=O)N([C@@H](C)CO)C[C@@H](C)[C@@H](CN(C)C(=O)c1cccnc1)O2 | -0.559% |
| CO[C@H]1O[C@H](CO)[C@@H](OC(=O)Nc2ccc(C(F)(F)F)cc2)[C@H](OC(=O)Nc2ccc3c(c2)OCO3)[C@H]1OC(=O)Nc1ccc2c(c1)OCO2 | 0.426% |
| O=C(Cc1ccccn1)N[C@H]1CC[C@H](CCn2cc(-c3ccc(F)cc3)nn2)O[C@H]1CO | -7.26% |
| COC(=O)C[C@H]1CC[C@H]2[C@@H](COc3ccc(NC(=O)C4CC4)cc3C(=O)N2C)O1 | 0.647% |
| CO[C@@H]1CC[C@@H]2CCOc3c(C#N)cccc3C(=O)N(C)C[C@@H](C)C(=O)N(C)C[C@@H]1O2 | -0.159% |
| Cc1cccn2c(CN(C)C3CCCc4ccccc43)c(C(=O)N3CCOCC3)nc12 (centres undefined) | 11% (active) |
| COCC(=O)Nc1ccc2c(c1)C(=O)N(C)[C@@H]1CC[C@H](CC(=O)NCCc3ccccc3)O[C@@H]1CO2 | -0.476% |
| COc1ccccc1S(=O)(=O)N1CC[C@@H]2[C@H]1c1cc(-c3ccccc3)ccc1N[C@@H]2CO | -0.443% |
| O=C(NC1CCN(C(=S)Nc2ccc(Cl)cc2)CC1)C1CCCCC1 | -0.645% |
| CO[C@@H]1CN(C)C(=O)c2cc(NC(=O)c3ccc4c(c3)OCO4)ccc2OC[C@H](C)N(CCC(F)(F)F)C[C@H]1C | 1.3% |
| CN1C(=O)c2cc(NC(=O)Nc3ccccc3F)ccc2OC[C@H]2O[C@H](CC(=O)NCc3ccc(-c4ccccc4)cc3)CC[C@H]21 | -0.392% |
| O=c1c([N+](=O)[O-])cccn1Cc1ccc(F)cc1Cl | 38.4% (active) |
| O=C(N/C(=C\c1ccc(O)cc1)C(=O)N1CCCCC1)c1ccccc1 | 14.3% (active) |
| C[n+]1ccc(/C=C/c2c[nH]c3ccccc23)cc1 | 1.44% |

| SMILES | inhibition |
| --- | --- |
| C[C@@H]1CN([C@H](C)CO)C(=O)c2cc(C#CC3(O)CCCC3)cnc2O[C@H]1CN(C)Cc1ccncc1 | 0.916% |
| C[C@H](CO)N1C[C@H](C)[C@H](CN(C)S(=O)(=O)c2ccccc2C#N)OCc2cn(nn2)CCCC1=O | -0.086% |
| O=C(OCC(=O)N1CCOCC1)c1ccc(N2CCOCC2)c([N+](=O)[O-])c1 | 0.627% |
| O=C(C1CCOCC1)N1CC2(C1)[C@H](c1ccccc1)[C@H](CO)N2Cc1ccc(Cl)cc1 | -0.452% |
| Cc1noc(C)c1S(=O)(=O)Nc1ccc2c(c1)C(=O)N([C@@H](C)CO)C[C@H](C)[C@@H](CN(C)C)OCCCC[C@@H](C)O2 | -1.17% |
| O=C(c1ccc(N2CCOCC2)c([N+](=O)[O-])c1)N1CCN(c2ccccc2F)CC1 | 10.3% (active) |
| O=C(c1ccncc1)N1CC(=O)N2[C@H](CO)[C@H](c3ccc(-c4ccccc4F)cc3)[C@@H]2C1 | -0.127% |
| Cc1noc(C)c1NC(=O)N(C)C[C@@H]1OCCCC[C@H](C)Oc2ccc(NC(=O)NC3CCCCC3)cc2C(=O)N([C@H](C)CO)C[C@H]1C | 1.84% |
| S=C(NCc1ccco1)Nc1ccc2c(c1)OCCO2 | -0.084% |
| CNC(=O)C[C@@H]1CC[C@@H]2[C@H](COC[C@H](O)CN2Cc2ccc(C(F)(F)F)cc2)O1 | -1.26% |
| CCC(=O)N(C)C[C@H]1Oc2cc(/C=C/c3ccccc3)ccc2S(=O)(=O)N([C@H](C)CO)C[C@H]1C | 0.008% |
| CCC(=O)N(C)C[C@H]1Oc2cc(C#CC3CC3)ccc2S(=O)(=O)N([C@H](C)CO)C[C@H]1C | -0.263% |
| COCC(=O)N(C)C[C@@H]1Oc2ncc(-c3ccccc3OC)cc2C(=O)N([C@@H](C)CO)C[C@@H]1C | -11.6% |
| O=C(C1CCC1)N1CC(=O)N2[C@H](CO)[C@H](c3ccc(C#CCc4ccccc4)cc3)[C@@H]2C1 | 0.603% |
| O=C(c1cccc(F)c1)N1CC[C@@H]2[C@H](CO)Nc3ccc(-c4ccccc4)cc3[C@@H]21 | -1.25% |
| CN1CCN(/N=C/c2c[nH]c3ccccc23)CC1 | 12.7% (active) |
| CC(C)NC(=O)N1[C@H](CO)[C@H](c2ccccc2)C12CN(C(=O)Cc1ccccc1)C2 | -9.73% |
| Cc1ccccc1S(=O)(=O)NCC[C@@H]1CC[C@H](NC(=O)C2CCCCC2)[C@@H](CO)O1 | 0.652% |
| COc1ccc(NC(=O)N[C@H]2CC[C@@H](CCNC(=O)c3cc(Cl)cc(Cl)c3)O[C@H]2CO)cc1 | -0.154% |
| O=C(C[C@@H]1CC[C@H](NC(=O)Cc2ccccn2)[C@H](CO)O1)NCCc1ccncc1 | -1.24% |
| C[C@@H]1CN([C@H](C)CO)C(=O)c2cc(C3=CCCC3)cnc2O[C@H]1CN(C)C | 0.146% |
| Cc1cccn2c(CNCC(C)Oc3cccnc3)c(C(=O)N3CCOCC3)nc12 (centres undefined) | -0.924% |
| Cc1ccc(NNC(=O)C2CCC2)cc1C | 58.9% (active) |

Reference: PubChem BioAssay AID652162 (Broad Institute, 2013)
